According to PubChem BioAssay AID602475 (National Center for Advancing Translational Sciences (NCATS), 2012):
Results filed as inconclusive are left out. Values without a mark were called inactive. Calls of active or inactive are those of the source. Calls follow the shape of the dose curve; as a rule, active = well fitted inhibition curve with a large enough effect; inconclusive = small, poorly fitted or top-dose-only effect; inactive = no such curve, though single readings can be large or run the other way.

Target: Luciferin 4-monooxygenase (Photinus pyralis) (UniProt P08659)
Experiment: FLuc inhibitory activity for the follow-up compounds in a biochemical assay with an in-house formulation of detection reagent
Details: purified FLuc, luminescence; series mostly up to 25.6 µM; activity change, negative = inhibition: at the top concentration
Excerpt: NCGC Assay Overview: Firefly (Photinus pyralis) luciferase is one of the most commonly used transcriptional reporters. It is considered one of the more dynamically responsive reporters - that is, responsive to changes in reporter transcription - as it requires no post-translational modifications and is enzymatically active directly after protein synthesis (Wood, 1998). With no endogenous expression in mammalian cells and without the requirement of external excitation, it offers very little background signal, thus generally providing excellent signal to background for most assays. Previous profiling work to determine the prevalence of compounds that affect FLuc enzymatic activity (PubChem AID 411) identified that ~3% of the MLSMR library (then at ~72K) inhibited FLuc (Auld et al., 2008). […] Of the compounds identified in this profile that inhibited FLuc, 151 compounds were selected for further analysis, in an effort to better understand their mode of inhibiting FLuc. The assay described here was to determine the activity of the compounds in a FLuc assay that used an in-house formulation of detection reagent.
NCGC Assay Protocol Summary: Reagents: 300mM Tris-HCl, 300mM Trizma base, 300mM MgCl, 1% Triton-X100, 5mM DTT, 500uM Coenzyme A trilithium salt (Sigma #C3019),450uM ATP (Sigma #A7699), 1mM D-luciferin sodium salt monohydrate (Biosynth #L8240); 10nM P. pyralis luciferase (Sigma #L9506) Control compounds used were two known firefly luciferase inhibitors (3-(5-(3-chlorophenyl)-1,2,4-oxadiazol-3-yl)benzoic acid and 5-(2-fluorophenyl)-3-phenyl-1,2,4-oxadiazole), and DMSO. Assay Summary: Six microliters of buffer containing firefly luciferase (final concentrations: 50mM Tris acetate, 10nM P. pyralis luciferase) are dispensed into each well of a Greiner white, solid-bottom 1536-well format plate using a flying reagent dispenser (FRD). These assay plates were then treated with 23nL of compound or DMSO using a Kalypsys pin tool, which allows for delivery of a 12-point intraplate titration of each compound to the assay plate (quantitative HTS), with final compound concentrations ranging from approximately ~25uM to 0.1nM. Three microliters of 3X in-house detection reagent was then delivered by FRD to each well (final concentrations in assay: 300mM Tris-HCl, 300mM Trizma base, 300mM MgCl, 1% Triton-X100, 5mM DTT, 500uM Coenzyme A trilithium salt, 450uM ATP, 1mM D-luciferin sodium salt monohydrate). Luciferase activity was then measured using a ViewLux CCD imager (PerkinElmer), with an average exposure time of 2-30 seconds (2X binning, medium/high gain).

Sequence of Luciferin 4-monooxygenase (Photinus pyralis) (P08659 whole entry, looked up): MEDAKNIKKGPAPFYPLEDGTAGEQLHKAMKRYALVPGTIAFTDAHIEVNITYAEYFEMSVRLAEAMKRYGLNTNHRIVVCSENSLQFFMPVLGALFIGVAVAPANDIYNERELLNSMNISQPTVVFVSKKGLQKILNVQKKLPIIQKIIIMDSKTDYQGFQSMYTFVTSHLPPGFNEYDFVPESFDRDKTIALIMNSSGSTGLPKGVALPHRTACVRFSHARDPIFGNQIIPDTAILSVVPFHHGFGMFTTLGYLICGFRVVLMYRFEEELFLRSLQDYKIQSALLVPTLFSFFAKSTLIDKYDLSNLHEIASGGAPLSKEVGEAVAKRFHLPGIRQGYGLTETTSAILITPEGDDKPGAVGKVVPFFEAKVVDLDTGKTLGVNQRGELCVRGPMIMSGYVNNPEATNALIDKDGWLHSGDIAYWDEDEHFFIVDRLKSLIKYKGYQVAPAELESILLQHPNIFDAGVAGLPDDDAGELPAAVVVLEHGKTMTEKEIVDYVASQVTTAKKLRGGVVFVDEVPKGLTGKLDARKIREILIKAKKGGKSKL

Row | SMILES | activity change, negative = inhibition [%] | Potency
1 | O=C(O)c1cccc(NC(=O)c2cccc(S(=O)(=O)N3CCc4ccccc43)c2)c1 | -6.28 | 
2 | CCOC(=O)N1CCN(CC(=O)Nc2nc3ccc(OC)cc3s2)CC1 | 3.07 | 
3 | Cc1cccc(C(=O)Nc2ccccc2C(=O)Nc2ccc(C(=O)O)cc2)c1 | -43.7 | 
4 | COc1ccc(NS(=O)(=O)c2cccc(C(=O)Nc3ccccc3C(=O)O)c2)cc1 | -0.994 | 
5 | COc1cc(OC)cc(C(=O)Nc2ccccc2-c2nc3ccccc3s2)c1 | -6.18 | 
6 | O=C(Nc1ccccc1C(=O)O)c1cccc(S(=O)(=O)N2CCCC2)c1 | -18.7 | 
7 | Cc1ccc(C(=O)Nc2cccc(C(=O)O)c2)cc1S(=O)(=O)N1CCOCC1 | -8.83 | 
8 | COc1ccc(CC(=O)Nc2ccc(-c3nc4ccccc4s3)c(C)c2)cc1 |  | 11 µM (active)
9 | COc1cc(OC)cc(C(=O)Nc2ccc(-c3nc4ccccc4s3)c(C)c2)c1 | -18.6 | 
10 | CCOc1c(Cl)cc(C(=O)Nc2ccccc2C(=O)O)cc1Cl | -14.5 | 
11 | CC(C)c1ccc(-c2nc3ccccc3s2)cc1 |  | 0.098 µM (active)
12 | CN(C)c1cccc(C(=O)Nc2ccc(-c3nc4ccccc4s3)cc2)c1 | -13.2 | 
13 | COc1ccc2nc(NC(=O)c3cccs3)sc2c1 | -2.15 | 
14 | COc1ccc(Br)cc1C(=O)Nc1ccc(C(=O)O)cc1 | -16.9 | 
15 | CC(C)(C)NC(=O)c1ccccc1-c1nc2ccccc2s1 | 16.5 | 
16 | COc1ccc2nc(NC(=O)CCc3nc(-c4ccccc4F)no3)sc2c1 |  | 6.94 µM (active)
17 | Cc1ccc(C(=O)Nc2ccc(C(=O)O)cc2)cc1S(=O)(=O)NCc1ccccc1 | -18.7 | 
18 | O=C(O)c1ccc(NC(=O)c2ccccc2NC(=O)c2ccccc2Br)cc1 | -14 | 
19 | COc1cc(OC)cc(-c2nc3ccccc3s2)c1 | -24 | 
20 | O=C(Nc1ccccc1C(=O)O)c1cc(S(=O)(=O)Nc2ccccc2)ccc1Cl | -7.63 | 

Row | SMILES | activity change, negative = inhibition [%] | Potency
21 | COc1cccc(-c2nc3ccccc3s2)c1 |  | 7.79 µM (active)
22 | COc1ccc2nc(NC(=O)c3ccco3)sc2c1 |  | 6.94 µM (active)
23 | Cc1ccc(S(=O)(=O)N2CCN(C(=O)c3ccccc3-c3nc4ccccc4s3)CC2)c(C)c1 | 15.4 | 
24 | Cc1ccc2sc(-c3ccc(N)cc3)nc2c1 |  | 6.19 µM (active)
25 | Nc1ccc2nc(-c3ccc(O)cc3)sc2c1 |  | 6.19 µM (active)
26 | CN(C)S(=O)(=O)c1ccc(C(=O)Nc2cccc(C(=O)O)c2)cc1 | -9.26 | 
27 | O=C(Cc1ccc(Cl)cc1)Nc1cccc(C(=O)Nc2ccccc2C(=O)O)c1 | 9.02 | 
28 | C/C(=N\NC(=O)c1ccccc1NC(=O)c1ccc(Cl)cc1)c1ccncc1 |  | 1.1 µM (active)
29 | Cc1ccc(C(=O)Nc2ccc(C(=O)O)cc2)cc1S(=O)(=O)Nc1ccccc1 | -13.9 | 
30 | CC(C)(C)C(=O)Nc1ccc(-c2nc3ccccc3s2)cc1 |  | 0.0219 µM (active)
31 | Cc1ccc2nc(-c3ccc(NC(=O)CN4CCN(C(=O)c5ccco5)CC4)cc3)sc2c1 |  | 2.46 µM (active)
32 | COc1ccc(C(=O)Nc2cccc(C(=O)O)c2)cc1S(=O)(=O)N1CCCC1 | -14 | 
33 | Nc1ccc(-c2nc3ccc(N)cc3s2)cc1 |  | 4.91 µM (active)
34 | Cc1c(NC(=O)c2cccs2)cccc1-c1nc2ccccc2s1 | -9.6 | 
35 | Cc1ccc(S(=O)(=O)N2CCOCC2)cc1C(=O)Nc1ccccc1C(=O)O | -0.566 | 
36 | O=C(O)c1ccc(NC(=O)c2cc(S(=O)(=O)N3CCCCC3)c(Cl)cc2Cl)cc1 | -9.37 | 
37 | Nc1ccc(-c2nc3ccc(C(=O)O)cc3s2)cc1 |  | 5.51 µM (active)
38 | COc1ccccc1C(=O)Nc1ccc(C(=O)Nc2ccccc2C(=O)O)cc1 | -5.34 | 
39 | CCOc1ccc2nc(NC(=O)c3ccccn3)sc2c1 |  | 3.9 µM (active)
40 | Cc1ccc(C(=O)Nc2cccc(C(=O)O)c2)cc1S(=O)(=O)N1CCCCC1 | -17.8 | 
